Assay results as given in PubChem BioAssay.

Biological target: Concanavalin-A (Canavalia ensiformis) (UniProt P02866)
Assay: ConA small-molecule binders, primary screen, artefact control for SMM control protein annotation, biochemical, small-molecule microarray, Alexa647 label, 635 nm (AID 1127);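 further: z combines 667 nm emission intensity with signal-to-noise across three replicate slides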
Settings: ConA-A647 binding fluorescence, higher = more signal

Concanavalin-A (Canavalia ensiformis), sequence (P02866 whole entry, looked up): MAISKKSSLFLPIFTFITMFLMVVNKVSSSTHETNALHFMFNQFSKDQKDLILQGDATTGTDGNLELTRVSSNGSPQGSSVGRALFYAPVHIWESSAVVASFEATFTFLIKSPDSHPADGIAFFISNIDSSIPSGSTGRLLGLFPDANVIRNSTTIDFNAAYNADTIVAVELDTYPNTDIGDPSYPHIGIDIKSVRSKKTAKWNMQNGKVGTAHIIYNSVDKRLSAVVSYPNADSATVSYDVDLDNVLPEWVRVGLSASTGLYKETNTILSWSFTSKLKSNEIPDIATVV

| Compound | composite z-score |
| --- | --- |
| CCOC(=O)C1=CC[C@@H](c2ccccc2)N(S(=O)(=O)c2ccc(C)cc2)[C@@H]1C#N | 0.855 |
| C=CCN1C(=O)[C@]2(O[C@H](CCO)[C@@H]([Si](C)(C)c3ccc(OC)cc3)[C@@H]2C)c2cc(N3C(=O)c4ccccc4Oc4ccccc43)ccc21 | 0.91 |
| C=CCOC(=O)[C@H]1[C@@H]2C(=O)O[C@@H](c3ccccc3)[C@@H](c3ccccc3)N2[C@@H](c2ccc(OCCOC(=O)[C@H]3C[C@H]4C(=O)NCC(=O)N4[C@H]3c3ccc(O)cc3)cc2)[C@]12C(=O)Nc1ccccc12 | 1.18 |
| C=CCOC(=O)[C@H]1[C@@H]2C(=O)O[C@@H](c3ccccc3)[C@@H](c3ccccc3)N2[C@@H](c2ccc(OCCOC(=O)[C@@H]3C[C@@H]4C(=O)N[C@@H](Cc5ccccc5)C(=O)N4[C@@H]3c3ccc(O)cc3)cc2)[C@]12C(=O)Nc1ccc(I)cc12 | 0.92 |
| CC(C)[Si](C#Cc1ccccc1)(O[C@H](c1ccccc1)c1cn(Cc2ccccc2)nn1)C(C)C | 1.17 |
| O=C(NCCN1CCOCC1)[C@@H]1c2ccccc2C(=O)N(CC23CC4CC(CC(C4)C2)C3)[C@H]1c1ccc(CO)cc1 | 1.14 |
| O=C1O[C@@H](c2ccccc2)[C@@H](c2ccccc2)N2[C@@H](c3ccccc3OCCO)[C@]3(C(=O)Nc4ccc(C#CC5(O)CCCCCC5)cc43)[C@@H](C(=O)N3CCCCCCC3)[C@H]12 | 0.93 |
| CCOC(=O)C[C@H]1[C@H](OC(=O)c2ccc(-c3ccccc3)cc2)[C@@H](NC(=O)C2CCCCC2)c2cc(OCCCO)ccc2N1C(=O)Cc1ccc(OC)cc1 | -0.361 |
